Source: PubChem BioAssay AID1259415 (National Center for Advancing Translational Sciences (NCATS), 2018)
About 18,000 (4.4%) of roughly 410,000 compounds were called active. About 7% were inconclusive and are not listed. The sample as a whole holds a higher share of actives than the screen did. Unmarked numbers belong to inactive results. No stated cut-off is given here; in the data, active means activity change below about -60%; inconclusive means no clear call, values can overlap the other calls; inactive means above about -39%.
On the % scale 0 is the no-effect control and ±100 the full control effect.

Assay: qHTS Assay for inhibitors of the human cytomegalovirus (HCMV)
Conditions: HFF cells, HCMV-luciferase reporter, 72 h; at 57.5 µM; active compounds read low
Outline: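 HFF cells seeded 16 h at 37C, treated with compounds, infected with luciferase-reporter HCMV at MOI 1 PFU/cell; luciferase read at 72 h post infection, normalized to buffer-only and Salinomycin controls.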
Work on `CCC1CCCCN1C(=O)Cn1c(=O)n(CCCCCC(=O)NCc2ccccc2)c(=O)c2sccc21` (stereo not given) yielded an activity change, negative = inhibition of -18.6%.
Molecule `CC1CCN(C(=O)COC(=O)c2cc(=O)[nH]c3ccccc23)CC1` has an activity change, negative = inhibition of 10.6%.
`CCOc1ccc(CNC(=O)c2ccc3c(c2)nnn3C2CCCC2)cc1` gave an activity change, negative = inhibition of 27.9%.
In the case of `CCc1nnc(NC(=O)C2CCCN2S(=O)(=O)c2ccccc2)s1` (stereo not given), the activity change, negative = inhibition is reported as -60.4% (active).
In the case of `CCOc1ccc(NC(=O)CC2C(=O)N(c3cccc(OC)c3)C(=O)N2C2CCCCC2)cc1` (stereo not given), the activity change, negative = inhibition is reported as 7.53%.
`CC(=O)Nc1ccc(S(=O)(=O)N2CCC(C(=O)NC3CC3)CC2)cc1` gave an activity change, negative = inhibition of 6.71%.
For `CC(C)(CNC(=O)c1ccc(Cl)c(S(=O)(=O)N2CCc3ccccc3C2)c1)N1CCOCC1`, the activity change, negative = inhibition was -77.7% (active).
`Cc1ccc(S(=O)(=O)N(CC(=O)NCc2ccco2)c2ccccc2C)cc1` gave an activity change, negative = inhibition of -14.7%.
With `CCN1CCN(CCCNC(=O)c2cnn(-c3ccc(C)cc3C)c2C2CCN(C(=O)OC(C)(C)C)CC2)CC1` the activity change, negative = inhibition was -13.5%.
With `CCS(=O)(=O)N1CCN(C(=O)c2cccs2)CC1` the activity change, negative = inhibition was 14.1%.
`O=S(=O)(NCC(c1ccccc1)N1CCc2ccccc21)c1ccccc1` (stereo not given) gave an activity change, negative = inhibition of 1.26%.
With `O=C(CCl)N(Cc1cccc([N+](=O)[O-])c1)c1cccc(Cl)c1` the activity change, negative = inhibition was -99.6% (active).
Molecule `Cn1cnc2c1c(=O)n(Cc1c(Cl)cccc1Cl)c(=O)n2C` has an activity change, negative = inhibition of -6.74%.
For `COc1ccc(C(CNCC(=O)Nc2ccccc2F)N(C)C)cc1` (stereo not given), the activity change, negative = inhibition was 8.02%.
With `Fc1ccc(C(Nc2ccc(Cl)c(C(F)(F)F)c2)c2nnc(-c3ccccc3)o2)cc1` (stereo not given) the activity change, negative = inhibition was -0.379%.
`CCOC(=O)c1ccc2c(c1)N(Cc1cccc(OC)c1)C(=O)c1ccccc1S2(=O)=O` gave an activity change, negative = inhibition of 41.8%.
Work on `O=C(COC(=O)CCc1c[nH]c2ccccc12)Nc1cccc(Cl)c1` yielded an activity change, negative = inhibition of -16%.
For `CC1CCN(Cc2nc3c(c(=O)n(C)c(=O)n3C)n2CCc2ccccc2)CC1`, the activity change, negative = inhibition was -62.3% (active).
`Fc1ccccc1CCNc1nnnn1-c1ccccc1` showed an activity change, negative = inhibition of -28.9%.
For `COC(=O)CN1C(=S)N(c2ccccc2)C(=O)C1CC(=O)Nc1ccc(Cl)cc1` (stereo not given), the activity change, negative = inhibition was -4.58%.
In the case of `COc1cc2c(cc1OC)C(/C=C/c1ccco1)=NCC2`, the activity change, negative = inhibition is reported as -61.3% (active).
For `COc1ccc(OC)c2sc(N3CCN(C(=O)C4COc5ccccc5O4)CC3)nc12` (stereo not given), the activity change, negative = inhibition was -1.41%.
`NNC(=O)c1cnn(-c2ccccc2)c1C(F)(F)F` showed an activity change, negative = inhibition of 6.26%.
`O=C1CCN(CCCc2ccccc2)CCN1CCO` showed an activity change, negative = inhibition of -6.21%.
For `COCCn1c(CN2CCC(Cc3ccccc3)CC2)nc2c1c(=O)n(C)c(=O)n2C`, the activity change, negative = inhibition was -64.7% (active).
In the case of `Cc1cccc(NC(=O)Nc2cccc(Oc3c(F)c(F)c(F)c(F)c3F)c2)c1`, the activity change, negative = inhibition is reported as -76.5% (active).
For `CCOc1cc(-c2cc(-c3ccc(NC(C)=O)cc3)nc(N)c2C#N)ccc1O`, the activity change, negative = inhibition was -70.4% (active).
`CNS(=O)(=O)c1cccc(C(=O)NC2CCCc3ccccc32)c1` (stereo not given) showed an activity change, negative = inhibition of -19.2%.
With `Cc1ccc(CNS(=O)(=O)c2ccc(-c3cc(C(F)(F)F)on3)s2)cc1` the activity change, negative = inhibition was 87.2%.
With `Cc1ccc(-c2noc(CNC(=O)c3ccoc3C)n2)cc1` the activity change, negative = inhibition was -11.6%.
Molecule `CC(C)c1ccc(S(=O)(=O)Nc2ccc(O)c(Sc3nc4ccccc4s3)c2)cc1` has an activity change, negative = inhibition of -0.0854%.
For `CC(C)(C)c1ccc(CN2C(=O)CN=C(c3ccccc3)c3ccccc32)cc1`, the activity change, negative = inhibition was -79.6% (active).
In the case of `CC(NC(=O)c1cc2c(=O)n3ccccc3nc2n(C(C)C)c1=N)c1ccccc1` (stereo not given), the activity change, negative = inhibition is reported as 0.208%.
With `CCc1nnc(NC(=O)CSc2nnc(COc3ccc(C#N)cc3)n2-c2ccccc2)s1` the activity change, negative = inhibition was 42.5%.
With `CCOc1ccc(-c2n[nH]c3c2C(c2ccccc2OC)N(c2ccc(Br)cc2)C3=O)cc1` (stereo not given) the activity change, negative = inhibition was 21.3%.
In the case of `CCN(CC)C(=O)C1=C(C)N(Cc2ccc(C(C)(C)C)cc2)C(=O)C(CC(=O)NCc2cccc3ccccc23)C1` (stereo not given), the activity change, negative = inhibition is reported as 16.5%.
Work on `COc1cc(NS(=O)(=O)c2cccs2)cc(OC)c1` yielded an activity change, negative = inhibition of 16.4%.
Molecule `CCOc1ccc(NC(=O)c2cc(S(=O)(=O)N3CCCC3)c[nH]2)cc1` has an activity change, negative = inhibition of -31.5%.
`Cc1ccc(C(=O)NC2CCCC(C)C2C)cc1S(=O)(=O)N1CCCCC1` (stereo not given) showed an activity change, negative = inhibition of -22.8%.
With `O=C(CSc1nc2ccccc2o1)N1CCN(c2ccccc2)CC1` the activity change, negative = inhibition was -78.3% (active).
`CCCCCCCCCCCCC(NC(C)=O)(C(=O)OCC)C(=O)OCC` showed an activity change, negative = inhibition of 12.4%.
With `CC(Oc1ccc2ccccc2c1)C(=O)NNC(=S)NC(=O)c1ccco1` (stereo not given) the activity change, negative = inhibition was -3.96%.
With `COc1cccc(-c2nc(CS(=O)(=O)CC(=O)N3CCN(c4cc(C)ccc4C)CC3)c(C)o2)c1` the activity change, negative = inhibition was -75.7% (active).
In the case of `COc1ccc(Nc2cc(Sc3ccc(OC)cc3)ncn2)cc1`, the activity change, negative = inhibition is reported as -88.8% (active).
With `CCCCCn1c(CCCNC(=O)c2ccccc2OC)nc2ccccc21` the activity change, negative = inhibition was -34.7%.
In the case of `CCOCCCNC(=O)c1c(NC(=O)c2nc(SC)ncc2Cl)sc2c1CCCC2`, the activity change, negative = inhibition is reported as 47.5%.
Work on `O=C(c1ccc(CN2CCOCC2)cc1)N1CCN(c2ccccc2F)CC1` yielded an activity change, negative = inhibition of 16.2%.
Work on `O=C(NCC(c1ccc(Cl)cc1)N1CCOCC1)c1ccccc1F` (stereo not given) yielded an activity change, negative = inhibition of 1.34%.
For `CC1=C(C(=O)Nc2ccccc2)C(c2ccc(C)cc2)n2nc(SCc3ccccc3C)nc2N1` (stereo not given), the activity change, negative = inhibition was 1.28%.
`O=C(CCc1ccc(S(=O)(=O)N2CCOCC2)cc1)OCC(=O)c1ccc(Br)cc1` showed an activity change, negative = inhibition of 49%.
`O=c1o[nH]c(-c2ccccc2)c1N=Nc1c(F)cccc1Cl` gave an activity change, negative = inhibition of -12.9%.
Molecule `CC1CCCCC1NC(=O)CCS(=O)(=O)c1ccc2c(c1)NC(=O)CO2` (stereo not given) has an activity change, negative = inhibition of -22.8%.
Work on `O=C(CCc1nc2sc3c(c2c(=O)[nH]1)CCCC3)NCC(=O)Nc1ccccc1Br` yielded an activity change, negative = inhibition of -4.74%.
Molecule `COc1ccc(-c2cc(NCc3ccc(F)cc3)n3cnnc3n2)cc1` has an activity change, negative = inhibition of -27.8%.
`CC(C)CC(NS(=O)(=O)c1ccc2c(c1)oc(=O)n2C)C(=O)NCc1ccccc1Cl` (stereo not given) showed an activity change, negative = inhibition of -14.5%.
